# Reference: the supplement of paper PMC6555819
# Experiments:
# Assay in all cases: PBM binding z-score (relative to random genomic background probes); higher = stronger binding; sequences stand for … in GC…GCGATTGACAGCGTAGAATGAAGG
# [1] = test system: RARb homodimer (NR concentration 270 nM)
# How it was run: (§1)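 The probes on custom Agilent 4×180K protein-binding microarrays were double-stranded, with 34-nt variable regions bearing direct-repeat seeds, single-nucleotide variants, half-site ablations and random human genomic background sequences. Incubation lasted 1 h with ligand-free nuclear receptor dimers in PBS pH 7.4, 2% milk, 0.02% Triton X-100, 1 mM DTT, 0.2 mg/mL BSA and 0.4 mg/ml salmon testes DNA. Antibodies against each partner (one per run) detected bound dimers, and fluorescence scans were regression-normalized. Binding z-scores take the random background probes as reference.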
# [2] = test system: RARg:RXRa (NR concentration 270 nM, RXRa partner concentration 90 nM)
# How it was run: as §1
# [3] = test system: RARg homodimer (NR concentration 270 nM)
# How it was run: as §1
# [4] = test system: RXRa DBDmut IVT, anti-RXR (DBD mutation: RXRa K156A/R161A, NR concentration 90 nM)
# How it was run: as §1
# [5] = test system: RXRa homodimer (NR concentration 180 nM)
# How it was run: as §1
# [6] = test system: THRa:RXRa (NR concentration 90 nM, RXRa partner concentration 90 nM)
# How it was run: as §1
# [7] = test system: THRa homodimer (NR concentration 90 nM)
# How it was run: as §1
# [8] = test system: VDR homodimer (NR concentration 270 nM)
# How it was run: as §1
Sequence,PBM binding z-score [1],PBM binding z-score [2],PBM binding z-score [3],PBM binding z-score [4],PBM binding z-score [5],PBM binding z-score [6],PBM binding z-score [7],PBM binding z-score [8]
GCTAGCGGGCCATTTGGGTCACTCAATGACGGGC,1.54,0.986,1.19,-0.841,0.742,1.94,0.129,0.0296
TCTATTAGTTGAAGGGCTACCGACGAGTCCGTTT,0.0763,0.0303,0.0781,1.63,0.354,-0.151,-0.0569,1.04
TCGAGTAGGTTAGTAGGGGCATTCAGCCAACATA,0.576,0.0411,-0.0163,0.422,0.366,0.542,0.108,0.677
AGTCAAAGTTCACTAGGTAACGTAGGATTCAGCT,3.85,4.87,5.63,4.05,3.74,1.98,0.256,3.59
TCTCGGAGGACACGAAAGGTCAGATCTCGACATC,4.71,4.58,4.87,1.53,3.65,3.82,1.45,1.13
CATACAGTGTCAGCTAGGCCAGAGTAGGGACGGC,0.245,0.397,0.832,-0.017,0.0865,0.027,0.00703,-0.455
CCTCGGAGGACTGAAGGTCAGAGCTGTCCGCTTT,2.67,2.13,1.87,-0.27,1.46,1.66,-0.417,-0.325
CCTATTAGTTGACAATAAGGGCAACCGAAGCTCG,1.52,1.04,0.963,0.782,0.644,1.8,0.906,0.927
ACTATTAGTTGAGACGAGGGTAACCGATAGGTTG,0.218,0.256,0.596,0.227,0.443,1.55,-0.208,0.283
CGTTACGGGTCACGAGGTTATAGCACGACGAGCG,3.99,6.32,5.62,2.01,7.51,3.95,1.09,1.96
TCTCGTAGGACACGAAAGGTCAGAGCTCGACATC,4.53,4.69,5.29,1.16,4.44,3.28,0.778,0.852
TAGCCTAGGTCAGATCAGGCCAGTATACGCTATA,2.07,2.81,3.44,-0.202,1.41,4.36,0.219,-0.305
GATACAGGGTCAGCTAGAGGCCAGGGTATGGAAA,3.59,6.74,4.95,0.978,4.38,3.08,0.844,1.01
TAGGCTAGGTCATGGGCCAGTATACCACGCGAAC,2.94,4.33,4.94,0.455,3.29,3.11,1.2,0.234
ATTACAGGGTCATCGTAGGCCAGAGTACGCACAG,3.91,5.86,5.41,3.6,6.79,4.86,1.78,3.83
CAGCCTAGGTCAGGGGCAGTATAGGAGGAACGTT,2.99,3.27,4.18,-0.191,1.91,2.37,0.948,0.103
CGTCCAAGGTCATAGGAGGACAGTGAAGACAGAT,4.12,5.65,6.13,3.71,5.55,4.99,2.83,3.3
ATCTCTAGGTAACCAGGTTCAGTGAATGCCGAAC,0.891,0.484,0.267,0.664,0.776,1.33,0.822,2.53
ACTAGCAGGCCAAGTTTGGGTCACTCTAACAAAG,2.06,2.24,1.6,-0.0163,0.429,2.39,1.06,0.209

Sequence,PBM binding z-score [1],PBM binding z-score [2],PBM binding z-score [3],PBM binding z-score [4],PBM binding z-score [5],PBM binding z-score [6],PBM binding z-score [7],PBM binding z-score [8]
CCTGCCAGGTCAATGGTCAGCTAAAGCAGCTCGC,3.05,3.74,4.06,1.44,2.57,3.19,1.4,0.0635
TAGCCTAGGTCAGATCGGGCCAGTGTACGCTATA,2.17,2.57,3.6,-0.434,1.23,4.03,-0.0774,-0.614
TCTAATTGGTCACGGAGGTCACACACGACGGGTA,4.68,5.01,5.18,1.55,5.28,3.73,2.75,3.23
CCTATTAGGTGACCATAAGGGCAACCGAAGCTCG,2.13,2.09,1.22,-0.22,1.08,2.64,1.52,0.127
TAATATAGGTAAACAGGTGAAAGTCCGTAAGTTA,0.737,0.857,0.756,0.169,1.26,0.862,0.313,0.444
CAAACTAGGTCAAAGAGGTCAAAGTCCGTGCGTA,5.27,6.66,6.81,3.24,7.15,4.4,2.33,6.65
ACTTACGGGTAAACGAGGTTATAGCACGCGTATA,1.12,0.939,0.812,0.819,1.57,3.64,0.765,1.45
ATCTCTAGGTAACCGAGTTCAGTGAATGCCGAAC,1.31,0.6,0.669,1.39,0.704,1.72,0.663,4.05
CCTAATGGGCCAAAGGTCATTGATTCCAATGCTC,4.39,5.84,5.06,1.72,7.11,3.26,0.623,1.9
CCGACTGGGGCAGAAACGTTACCATACCATCCGG,-0.276,-0.119,-0.0645,-0.654,-0.341,-0.691,-0.735,-0.552
CCGACTGGGGCAAGGTTACCAAAACGCACAGCCA,1.38,1.04,1.18,-0.429,1.23,1.29,0.178,-0.217
CGAACGAGGGCATGAGTCGATAGCAAATGCCGAT,0.648,0.901,1.41,1.99,0.869,0.888,-0.267,0.974
GTACCAAGGGGAATAGGTCGTTGATGAGTAGGCG,0.74,0.528,0.371,-0.365,0.651,0.124,-0.309,0.49
GGAACGAGGGCAAGTTGACAGCAGAGTTTGATGG,1.76,1.71,2.41,2.46,1.16,1.17,-0.0541,1.42
TCATATAGGTAAAAGGTGAACGTCGGTGTGGTAA,2.19,2.22,1.26,1.84,2.94,1.84,0.67,0.547
CGTCCAAGGTGAAGGTCAGTGAAAGAGACTCGAA,3.4,3.39,3.88,0.585,2.36,2.71,0.956,0.389
CGAACTAGGTCATTGACAGAACAGTGAATAGTAA,2.34,3.64,4.15,2.74,2.46,2.47,0.922,1.15
AGAATGAGGTTATTAAGAACAGGGAATTGCGGTC,0.842,1.14,0.783,2.06,1.67,2.23,0.503,1.27
CGAACGAGGGCATGACTTGATAGCAAATGCCGAT,0.668,1.26,1.54,2.16,0.981,1.2,-0.168,0.849

Sequence,PBM binding z-score [1],PBM binding z-score [2],PBM binding z-score [3],PBM binding z-score [4],PBM binding z-score [5],PBM binding z-score [6],PBM binding z-score [7],PBM binding z-score [8]
CCTTACGGGTCACTCCAGGATATAGCATCGGAGT,2.33,4.02,3.98,1.43,4.06,4.39,0.217,1.23
GCTAGCAGGCCATTAGGGTCACTCAATGACGGGC,2.83,2.53,2.08,0.0923,2.42,3.37,2.03,1.91
ACTAGCTGGCCAAGTTTGGGTCACTCAAACAAAG,1.35,0.786,0.564,-0.366,0.323,1.82,0.793,-0.123
ATCTCTATGTAAAGTTCAGTGAAAGATCGATAGA,2.23,2.06,2.29,1.3,1.08,0.757,-0.304,2.03
TTATATAGGTAAAGGTGAAAGTCGAACGATATGA,1.64,1.68,1.27,-0.41,2.15,1.44,-0.395,-0.389
AGAATGAGGTTACCAAAGACCAGGGAAACGCTTG,0.685,2.01,1.51,1.02,2.79,2.87,0.659,0.4
CAAGCTAGGTCACGAAAGGTCAAAGTCGAATGAC,5.98,8.18,8.58,2.43,8.62,5.11,2.29,3.61
ACAGACAGGTGAGTGAAGGTAACTCATCTGGACG,-0.00809,0.205,0.564,-0.622,0.146,1.57,-0.651,-0.803
AGTCAAAGTTCAGGACGAGGTAACGTAGAGCACG,3.39,4.8,4.77,2.61,3.06,4.07,1.71,2.15
TCTTGTAGTTCAAAGGTTAAGAAAGCCGAAGCCT,2.54,4.81,2.39,2.69,6.78,2.53,-0.0884,1.9
ATCTCTAGGTAAAGTTCAGTCAAAGATCGATAGA,2.8,2.17,2.39,1.6,1.35,1.46,0.288,2.11
TAGTCTAGGTCATGCGGGCCAGTATAGTGTCGGC,3.13,3.77,4.69,0.748,3.08,3.29,1.67,0.86
AGAACGAGGGCAATGAGTTGATAGCCCGGGTGGC,0.793,0.874,1.57,1.84,0.855,0.913,-0.362,2.96
TCTCGGAGCACACGAAAGGTCAGAGCTCGACATC,4.06,3.96,3.53,0.437,3.98,2.41,-0.342,-0.387
TCCGCTAGGTCAGTTGGTCAGCTAACGAGCTGCC,2.85,2.77,3.75,0.733,1.01,1.27,0.178,-0.514
AGAATGAGGTTAAGATCAGGCAAACAGAATACAT,0.764,2.13,1.63,0.944,2.49,2.86,0.441,0.247
AGAATGACGTTATTAAGATCAGGGAATTGCGGTC,-0.448,-0.146,0.0594,-0.095,-0.18,-0.42,-0.892,-0.318
AATACAGGGTCACTAGGCCAGCGTAGGTACGAAT,3.58,5.12,4.78,2.81,5.29,3.48,1.43,2.28
